# Screening data as filed in PubChem.
# Rab9 prom act = Rab9 promoter activation | Potency, µM (highest dose often 9.22 µM), for the others: at the highest dose activation, negative = inhibition, hits mostly activators | AID 485297 | Huh7 Rab9 promoter-luciferase reporter, luminescence, 24 h | 320,000 compounds, 2.8% hits; further: % of control where 0% means no effect; nearly all actives have a fitted effect of over 60% in size
#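 Luminescence from Amplite-detected luciferase (10 minutes, ambient) reports Rab9 promoter activation. Before that, stable Rab9-luciferase Huh7 cells (1500/well, reduced-serum OP-MEM I plus 10% FBS) were exposed to compound for 24 hours at 37C.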
# ELG1 DNA repair = inhibitors of ELG1-dependent DNA repair in HEK293T cells; 330,000 compounds, 2.3% hits; Potency, µM (titrated, usually from 46.1 µM), for inactives: top-dose activity change, negative = inhibition, hits mostly inhibitors; HEK293T ELG1-luciferase reporter, luminescence, 16 h; DNA damage induced by 5-fluorouridine; AID 504467; further: on the % scale 0 is the no-effect control and ±100 the full control effect; nearly all actives have a fitted effect of over 55% in size
#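 HEK293T cells expressing luciferase-tagged ELG1 (2,000/well) received 5-Fluorouridine plus compound or DMSO for 16 hr at 37 °C. Luciferase was read by ONE-Glo luminescence after 30 min at room temperature.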
# NPC1 promoter act = NPC1 promoter activation; Huh7 NPC1 promoter luciferase reporter, 24 h; Potency, µM (titrated, usually from 9.22 µM), for inactives: at the top dose activation, most hits filed as activators; 320,000 compounds, 2.4% hits; AID 485313; further: % of control where 0% means no effect; nearly all actives have a fitted effect of over 60% in size
#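 Huh7 reporter cells (NPC1 promoter driving luciferase) are dosed with compound for 24 h at 37 °C, 5% CO2; luciferase detection reagent is then added and luminescence measured after 10 min at ambient temperature.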
# SMN2 splice up = SMN2 splice variant enhancement | 210,000 compounds, 2.8% hits | Potency, µM (top dose mostly 46.1 µM), for inactives: at the top dose activity change, positive = activation, usual class: activators | HEK293 SMN2-luciferase splicing reporter, luminescence, 30-36 h; further: % of control where 0% means no effect; nearly all actives have a fitted effect of over 55% in size
#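 qHTS luciferase splicing reporter: luminescence rises when SMN2 exon 7 is included in transfected HEK293 cells. Compound exposure lasted 30-36 h at 37C, with 4.5 mM final sodium butyrate as control, followed by a ONE-Glo read.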
# ELG1 genotoxic = inducers of genotoxicity in HEK293T ELG1-luciferase cells; Potency, µM (doses to about 46 µM), for inactives: at the highest dose activity change, positive = activation, hits mostly activators; AID 504466; 330,000 compounds, 1.3% hits; HEK293T ELG1-luciferase reporter, luminescence, 16 h; further: % of control where 0% means no effect; nearly all actives have a fitted effect of over 60% in size
#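 ELG1-luciferase HEK293T cells, 2,000/well; compound pinned in; 16 hr, 37 °C, 5% CO2; ONE-Glo, 30 min RT; luminescence on CCD imager.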
# FLuc modulator = counter-screen for miR-21 project: firefly luciferase inhibitors or activators. 360,000 compounds, 6.9% hits. AID 588342. purified FLuc, Km substrates, luminescence inhibition. Potency, µM (titrated, usually from 57.5 µM), for inactives: top-dose activity change, negative = inhibition, actives largely listed as inhibitors;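 further: plate controls were vehicle for no effect and reference inhibitor for full effect; nearly all actives have a fitted effect of over 55% in size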
# Target sequence (P08659 whole entry, looked up): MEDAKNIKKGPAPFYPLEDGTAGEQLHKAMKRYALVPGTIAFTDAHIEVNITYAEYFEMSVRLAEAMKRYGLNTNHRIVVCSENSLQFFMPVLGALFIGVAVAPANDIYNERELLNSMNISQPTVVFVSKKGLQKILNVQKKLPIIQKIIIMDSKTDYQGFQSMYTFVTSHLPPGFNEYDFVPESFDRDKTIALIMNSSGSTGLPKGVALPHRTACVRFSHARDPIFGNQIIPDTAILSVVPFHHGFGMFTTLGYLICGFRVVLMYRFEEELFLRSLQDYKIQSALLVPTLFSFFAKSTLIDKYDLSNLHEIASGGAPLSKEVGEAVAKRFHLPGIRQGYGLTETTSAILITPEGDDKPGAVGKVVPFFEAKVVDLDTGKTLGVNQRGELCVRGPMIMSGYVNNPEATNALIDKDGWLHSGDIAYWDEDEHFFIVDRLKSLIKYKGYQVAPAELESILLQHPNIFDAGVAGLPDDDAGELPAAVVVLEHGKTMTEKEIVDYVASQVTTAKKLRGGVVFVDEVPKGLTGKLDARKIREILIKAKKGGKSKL
#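 Purified P. pyralis luciferase, 10 nM final, with Km-level 10 uM D-luciferin and 10 uM ATP in 50 mM Tris acetate pH 7.5, 10 mM Mg acetate, 0.01% Tween-20, 0.05% BSA; 6-point qHTS titration about 60 µM downward; luminescence read.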
# Numbers without * were called inactive; ? = inconclusive; . = no result given; [ ] = another dose, or the depositor's remark. Only some compounds are listed: those with a hit (about 9.4% of all), similar ones and a draw of the others. The call rests on the fitted dose curve; in most records, active means well fitted curve in the direction sought with a large enough effect; inconclusive means small, poorly fitted or top-dose-only effect, or another doubt; inactive means no such curve, though single readings can be large; an effect the other way counts as inactive or inconclusive. Potency means the concentration at half of the fitted maximal effect.
SMILES,Rab9 prom act,ELG1 DNA repair,NPC1 promoter act,SMN2 splice up,ELG1 genotoxic,FLuc modulator
CCOc1ccc2nc(N3CCCC(C(=O)NCCCN4CC(C)CC(C)C4)C3)sc2c1 (stereo not drawn),0.89µM*,?,3%,.,2%[9.26 µM],?
Fc1cc2[nH]c(=S)[nH]c2c(Br)c1N1CCSCC1,10%,?,11%,.,11%,13µM*
CN(CCc1ccccc1)C(=O)c1cccc(NC(=O)Cc2cccc([N+](=O)[O-])c2)c1,.,23µM*,.,.,-5%,.
CCc1ccc(NC(=O)CSc2ccccn2)cc1,?,?,16%,29%,4%,13µM*
O=C(NC(=S)NCc1ccco1)c1ccccc1,0%,4%,27%,.,0%,-15%
COc1ccc(/C=C/c2nnc(NC(=O)CSc3ccc(C)cc3)s2)cc1,30%,12%,?,.,7%,?
CCN(c1ccc(NS(=O)(=O)c2cc(Cl)ccc2Cl)cc1)C(C)C,13%,-2%,0%,-25%,5%,-2%
COc1ccc(-c2nnc(SCC(=O)Nc3ncc(C)s3)n2-c2ccccc2)cc1OC,-13%,21µM*,-15%,7%,-8%,4%
CCn1cc(C(=O)NCCc2ccc(OC)c(OC)c2)c(=O)c2cc(S(=O)(=O)N3CCc4ccccc4C3)ccc21,.,.,.,4%,.,-4%
COc1ccc(N(CC(=O)NCCc2ccccc2)S(=O)(=O)c2ccccc2)c(OC)c1,.,.,.,6%,.,2%
Oc1c(C(O)(c2ccccc2)c2ccc3ccccc3c2O)ccc2ccccc12,.,.,.,-3%[9.22 µM],.,.
COc1ccc(C(=O)C[n+]2cc(-c3ccc(OC)cc3)n3c2CCCC3)cc1,-4%,7.3µM*,-11%,-5%,-15%,0%
Clc1ccc(OCCSc2ncccn2)cc1,3.5µM*,?,2.5µM*,25µM*,8.2µM*,6.7µM*
O=C(NC(=S)NNC(=O)c1cc2ccccc2cc1O)c1ccco1,0%,1%,13%,-4%,3%,17µM*
Cn1c(NCc2ccc(Cl)cc2)nc2ccccc21,3.5µM*,?,2.5µM*,11µM*,?,9.5µM*
COc1cc(-c2nn3c(C4CCCCC4)nnc3s2)cc(OC)c1OC,-7%,5.8µM*,-4%,11%,-7%,0%
CCOC(=O)N1CCC(NC(=O)CS(=O)(=O)Cc2nc(-c3cccc(OC)c3)oc2C)CC1,-8%,?,3%,-16%,-4%,4%
O=C(Nc1cccc(OCc2cc(=O)n3ccccc3n2)c1)Nc1cccc(C(F)(F)F)c1,.,.,.,.,.,-7%
CCCNC(=O)C1CCC(Cn2c(=O)c3sccc3n(CC(=O)NCc3cccc(OC)c3OC)c2=O)CC1 (stereo not drawn),.,.,.,-2%,.,-3%
COc1ccc(CC(=O)N2CCc3cc(OC)c(OC)cc3C2COc2cc(C)cc(C)c2)cc1OC (stereo not drawn),.,.,.,.,.,-3%
CCC1(C)N=C(c2ccc3c(c2)OCO3)CC(c2ccccc2O)N1 (stereo not drawn),?,?,11%,?,10%,7.6µM*
CCOc1cc(C(=O)OCc2cc(=O)n3nc(C4CC4)sc3n2)cc(OCC)c1OCC,.,.,.,.,.,-7%
CCC(N=c1cc(-c2ccc(OC)cc2)oc2ccc(C)cc12)C(=O)O (stereo not drawn),9%,?,?,?,?,3µM*
Cc1ccc(C)c(NC(=O)Nc2csc3c2CCCC3)c1,.,.,.,-11%,.,0%
Cc1ccccc1CSc1cn(CC(=O)N2CCCCCC2)c2ccccc12,.,.,.,.,.,-3%
SMILES,Rab9 prom act,ELG1 DNA repair,NPC1 promoter act,SMN2 splice up,ELG1 genotoxic,FLuc modulator
CCOC(=O)Cc1nnc(-c2ccccc2)o1,-1%,-1%,-1%,9%,3%,-2%
Cc1c(CC(=O)N[C@@H](C)C(=O)O)c(=O)oc2cc3c(cc12)CCC(C)(C)O3,15%,14%,4%,.,0%,?
CCOC(=O)c1ccc(NC(=O)C2=C(C)C(=O)OC23CCCCCC3)cc1,.,.,.,.,.,1%
Cc1ccc(C(=O)Nc2ncc([N+](=O)[O-])s2)cc1,0.025µM*,?,0.032µM*,.,?,0.12µM*
Cc1nc(C)c(-c2csc(Nc3cccnc3)n2)s1,16%,?,11%,?,?,12µM*
Cc1onc(-c2ccccc2)c1C(=O)c1c[nH]c(C(=O)NCc2ccncc2)c1,3%,13µM*,-2%,-13%,-3%,1%
Cc1ccnc(NS(=O)(=O)c2ccc(NC(=O)c3cc(-c4ccccc4)nc4ccccc34)cc2)n1,-3%,4%,-1%,28%,3%,?
CC(Oc1ccc2cc(-c3ccccc3)c(=O)oc2c1)C(=O)NCC1CCC(C(=O)O)CC1 (stereo not drawn),-4%,?,1%,.,5%,21µM*
c1ccn2cc(-c3ccc4c(c3)OCCO4)nc2c1,0.63µM*,?,?,0.4µM*,0.29µM*,0.48µM*
COc1ccc(NC(=O)Nc2cccc(-c3cn4cccnc4n3)c2)cc1,.,.,.,5%,.,1.7µM*
Cc1cc(C(=O)NC2CCC(C)CC2)c(C)o1 (stereo not drawn),1.8µM*,?,1.4µM*,.,5.2µM*,9.5µM*
CC(=O)c1ccc(N2CCN(C(=O)CCC(=O)Nc3ccc4nc(N5CCCCC5)cc(C)c4c3)CC2)cc1,.,.,.,0%,.,?
Cc1ccc(NC(=O)CCNC(=O)c2ccccc2Cl)nc1,0%,14%,-1%,.,10%,-1%
CCNC(=O)NC(=O)COC(=O)c1ccccc1SCC(=O)NC(=O)NCC,2.8µM*,?,1.6µM*,8.9µM*,?,5.4µM*
O=[N+]([O-])CC(=Nc1ccc(Cl)cc1)N/N=C\c1oc(O)c2ccccc12,?,?,?,10%,11%,12µM*
O=C1N=C(N2CCN(Cc3ccccc3)CC2)S/C1=C/c1cccs1,27%,0%,20%,.,0%,9.5µM*
CCCCc1nc2cc(C(=O)N3CCC(O)CC3)ccc2o1,2µM*,?,1.6µM*,.,?,11µM*
COc1ccccc1N1CCN(C(=O)Cn2c(=O)nc(-c3ccccc3)c3ccccc32)CC1,.,.,.,.,.,2%
Nc1c(-c2ccc(Cl)cc2)cnn1-c1cccc([N+](=O)[O-])c1,?,?,29%,-4%,15%,15µM*
CC(=O)Nc1cccc(/C(C)=N/NC(=O)c2ccc(O)cc2)c1,2%,5%,4%,8%,0%,?
COc1cccc(CNC(=O)c2cc3n(n2)CCCN(Cc2ccc(C)cc2)C3=O)c1OC,.,.,.,.,.,-8%
C=CCNC(=O)c1onc(CSc2ccc(Cl)cc2)c1C(=O)O,2%,?,-2%,?,-2%,17µM*
CCc1ccc(-c2ccc(C(=O)Oc3ccc(Br)cc3)cc2)nc1,.,.,.,5%,.,-1%
O=C(CSc1ncc2c(n1)-c1cc(Cl)ccc1N(Cc1ccccc1F)S2(=O)=O)Nc1cccc(C(F)(F)F)c1,.,.,.,.,.,3%
O=c1c2ccccc2nc(-c2ccc(Cl)cc2)n1CCCCOc1ccc(F)cc1,.,.,.,-2%,.,0%
CCOc1ccc(-c2cc(NC(=O)Nc3ccc(Cl)cc3)c(C(=O)OC)s2)cc1,.,.,.,-1%,.,-20%
Cc1ccc(-n2nc3ccc(NC(=S)NC(=O)/C=C/c4ccco4)cc3n2)cc1,1%,?,14%,?,?,-5%
